Results: PubChem BioAssay AID686949 (The Scripps Research Institute Molecular Screening Center, 2013)
The whole screen tested about 3,200 compounds, of which about 2,200 (69%) were called active.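 How the source made its calls: active means activation, as change over the incubation, above the mean of all tested compounds plus 3 SD (cut at about 13% in these data); inactive means the rest.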 The set was probably picked from earlier hits. Not all results are given here.

molecular target: Kallikrein-7 (Homo sapiens) (UniProt P49862); assay: activation of human kallikrein-7 proenzyme – biochemical, fluorescence intensity, triplicate, confirmation (AID 686949); details: purified proKLK7, EDANS-DABCYL substrate fluorescence; at 7 µM; hits give high values; scaled: vehicle 0, mature enzyme 100
Sequence (P49862 whole entry, looked up): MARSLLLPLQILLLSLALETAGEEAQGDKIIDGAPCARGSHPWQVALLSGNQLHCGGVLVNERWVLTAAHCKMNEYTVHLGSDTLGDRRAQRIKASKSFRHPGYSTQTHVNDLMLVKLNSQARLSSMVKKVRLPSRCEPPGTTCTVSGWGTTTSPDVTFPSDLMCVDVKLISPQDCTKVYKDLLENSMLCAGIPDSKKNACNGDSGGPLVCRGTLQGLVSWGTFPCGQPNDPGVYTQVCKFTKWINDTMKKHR

activation, active:
COc1c(N2CCN(C(=S)Nc3ccccc3F)C(C)C2)c(F)cc2c(=O)c(C(=O)O)cn(C3CC3)c12 (centres undefined) 18.5%, COCc1cc(=O)[nH]c2cc(NC(=O)C(F)(F)F)c(C)cc12 239%, COCCCn1c(-c2cccs2)nc2nc3ccccc3nc21 24.1%, COCC(C)OC(=O)c1c(N)n(CCCN2CCOCC2)c2nc3ccccc3nc12 (centres undefined) 20%, COC(=O)Cc1cc(=O)oc2c(C)c(O)ccc12 68%, CC(=O)Nc1ccc(-c2cn3cccnc3n2)cc1 74%, CN(C(=O)c1cc2c(=O)n3ccccc3nc2s1)C1CCCCC1 33%, FC(F)(F)Oc1ccc(-c2cn3cccnc3n2)cc1 36.4%, COc1cc(/C=N\NC(=O)c2nonc2N)c(OC)cc1Br 75.4%, O=C(Nc1nncs1)c1ccccc1NS(=O)(=O)c1cccs1 26.4%, COC(=O)c1cnn2c(C(F)(F)F)cc(-c3ccco3)nc12 38.9%, Cc1cc(S(=O)(=O)c2cc3ccc(O)c(C)c3oc2=O)ccc1F 59.1%, CCCn1c(=NC(C)=O)c(C(=O)OCC)cc2c(=O)n3ccccc3nc21 33.5%, Cc1cc(C)c2nc3nc(C)cc(C)c3c(N)c2c1 69%, CCOc1ccc(-n2c(SCC(=O)Nc3cc(C)c(NC(=O)c4ccccc4)cc3OC)nnc2-c2cccs2)cc1 15.9%, CC(C)(C)OC(=O)c1c(N)n(CCCN2CCCC2=O)c2nc3ccccc3nc12 69.5%, COc1cc(C(=O)N2C(=O)c3cccc(N)c3C2=O)cc(OC)c1OC 127%, c1ccc(-c2cn3cccnc3n2)cc1 68.7%, CN(C(=O)c1ccccn1)c1nnc(-c2ccccn2)s1 74%, Cc1cc(C)c2c(n1)nn1c(-n3ccnc3)cc(C)nc21 50.2%, Cc1nn(-c2ccccc2)c(C)c1NC(=O)COC(=O)c1cc(Cl)ccc1O 24.2%, CN1CCCc2cc(C#N)c(=O)[nH]c21 33.1%, O=C(OC1CCOC1=O)c1ccc(-c2nc3ccccc3s2)s1 (centres undefined) 17.6%, CCCCc1cc(=O)oc2cc(C)cc(OCc3nn[nH]n3)c12 28.8%, COc1cccc(OCc2cc(/C=N/NC(=O)c3nc(Cl)c(Cl)c(N)c3Cl)ccc2OC)c1 62.4%, O=C(O)c1ccc2c(c1)C(=O)N(c1ccc(/C=C/C(=O)c3ccccc3)cc1)C2=O 703%, Cc1ccsc1-c1cc(C(=O)O)c2c(ccc3ccccc32)n1 19.8%, COc1cc(/C=C/C(=O)Nc2ccc(OC)c(S(=O)(=O)N3CCOCC3)c2)ccc1OCC#N 96.2%, CC(=O)NN1C(=O)c2ccccc2NC1c1ccccc1 (centres undefined) 33.8%, O=c1oc2cc(O)ccc2cc1-c1ccc(F)cc1 76%, CNc1cncc(-c2ccc(NS(C)(=O)=O)cc2)n1 39.7%, Cc1cc(C)c(C#N)c(SCC(=O)NN2CC(=O)N(c3ccccc3F)CC2=O)n1 52.8%, Cc1cccc(C)c1NC(=O)C(c1ccccc1)N1CC(=O)Nc2ccccc21 (centres undefined) 40.3%, COC(=O)c1cc(N2CCNCC2)nc2ccccc12 17.1%, O=C(NCCN1CCOCC1)c1cc(-c2cccs2)nc2ccccc12 24.8%, CCOCCCNC(=O)c1cc2c(=O)n3ccccc3nc2s1 74.1%, COC(=O)Cc1nc2c(N)nc(N)nc2[nH]c1=O 18.7%, CCc1ccc(-c2cc(C(=O)NCc3ccco3)c3ccccc3n2)s1 75.3%, COc1cc2c(cc1OC)CC1(CCCCC1)N=C2 43.5%, CN(CCc1ccccn1)S(=O)(=O)c1ccc2c3c(cccc13)C(=O)N2 68.2%, CC(=O)Nc1ccc(S(=O)(=O)NCC(=O)OCc2cc(=O)oc3ccc4ccccc4c23)cc1 218%, Nc1ccc2nn(-c3ccc(Cl)cc3)nc2c1 65.8%, COc1ccc(-c2cn3cccnc3n2)cc1 68.6%, CC(=O)Nc1cc2ccc(OC(C)=O)cc2oc1=O 125%, O=c1c(-c2ccccc2)coc2c(CN3CCOCC3)c(O)ccc12 18.1%, CC(=O)Nc1nc2ncccn2c1-c1ccc(C(F)(F)F)cc1 30.9%, CCN1CCc2c(C#N)c(NCc3ccccc3)nc(NCCO)c2C1 31.4%, Cc1c(C)c2c(OCC(=O)N[C@@H](C(=O)O)c3ccccc3)cc3c(c2oc1=O)CCC(C)(C)O3 36.6%, CCC1=C(C(=O)OC)C(c2cc(OC)ccc2OC)C(C#N)=C(N)O1 (centres undefined) 32.8%, Cc1c(C)c2c(OCC(=O)NCCCO)cc3c(c2oc1=O)CCC(C)(C)O3 44.6%, CC1CC(C)CN(S(=O)(=O)c2cccc(C(=O)N3C(=O)c4cccc(N)c4C3=O)c2)C1 (centres undefined) 240%, CC(C)=NN1C(=O)c2ccccc2NC1(C)C 25%, CC(C)Cc1nc(Nc2ccc(S(=O)(=O)N3CCCC3)cc2)c2nnn(Cc3ccccc3)c2n1 43.6%, CCn1c(=N)c(C(=O)NCCCOC)cc2c(=O)n3cccc(C)c3nc21 72.2%, CCCc1cc(=O)oc2c(C)c(O)c(CN3CCCCC3)cc12 62.8%, CC(=O)N1CCN(C(=O)c2cc(-c3ccc(C)o3)nc3ccccc23)CC1 62.7%

activation, inactive:
CCOC(OCC)c1ccc(/C=C\c2nccc(N)n2)cc1 -9.52%, COCC(=O)Nc1nnc(COc2ccccc2)s1 -0.07%, Cc1cc(N2CCOCC2)nc2ccc(NC(=S)N3CCN(Cc4ccccc4)CC3)cc12 9.27%, O=C(/C=C/c1ccc2c(c1)OCCO2)c1ccc(O)cc1 3.2%, CCCN(CC(=O)NC(=O)NC1CCCCC1)CC(=O)Nc1cc(Cl)ccc1Cl 1.91%, CCNC(=S)Nc1ccc2c(c1)c(=O)n(C)n2Cc1ccc(Cl)cc1 -4.46%, COc1cccc(NC(=O)CN(C)C(=O)/C=C/c2cc(OC)ccc2OC)c1 -101%, C=CCn1c(N)c(S(=O)(=O)c2cccs2)c2nc3ccccc3nc21 8.74%, CCCCCn1c(=O)c(C(=O)OCC)c(Cl)c2ccccc21 -0.17%, CCOc1c2ccc(C(=O)NCc3ccc4c(c3)OCO4)cc2nn1C 7.8%, COC(=O)c1ccc(C2C3=C(Nc4nnnn42)c2ccccc2OC3)cc1 (centres undefined) 5.83%, CCOC(=O)C1=C(O)/C(=C/c2ccc(OCC(=O)Nc3ccc(C)cc3)cc2)N=C1C 2.24%, CCCCN(C)CCCNC(=O)c1cc(-c2cccs2)nc2ccccc12 -47.1%, Cc1cc2c(nc1C)CCCN2C 0.32%, Cc1cccn2c(=O)c3cc(C#N)c(=NC(=O)c4cccnc4)n(CC4CCCO4)c3nc12 (centres undefined) -75.3%, N#CC1=C(N)Oc2c(sc3ccccc23)C1c1ccco1 (centres undefined) -25.1%, COc1ccc(C2=CC(c3cccc(OC)c3)n3nnnc3N2)cc1 (centres undefined) -12.2%, Cc1nc2ccccc2cc1O -5.12%, COc1ccc2nc(-c3ccccn3)ccc2c1 3.28%, COc1ccc2nc(Nc3nc4cc5c(cc4s3)OCCO5)sc2c1 -12.6%, Nc1ccccc1-c1nc2ccncc2[nH]1 2.63%, Cc1oc2nc(SCC(=O)Nc3ccc(S(N)(=O)=O)cc3)nc(NC(=O)c3ccccc3)c2c1C 5.56%, CCN1CCN(C(=O)c2cc3cc4ccc(OC)cc4nc3s2)CC1 -15.9%
